An excerpt weighted towards active compounds, which were near 18% of everything screened.
TDP1 inh: blocks human tyrosyl-DNA phosphodiesterase 1 | Q9NUW8 | recombinant TDP1, AlphaScreen DNA substrate cleavage | Potency, µM (doses to about 130 µM), actives largely listed as inhibitors | hit rate 0.28% among 350,000; note: nearly all actives have a fitted effect of over 40% in size
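Compounds were preincubated with Tdp1 (1 nM final) for 15 min at room temperature before substrate (15 nM final) started a 5 min reaction; beads (10 ug/ml final) were then added for 10 min before AlphaScreen detection.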
TDP1 cell CPT: growth inhibition of DT40 Tdp1-/-;hTDP1 cells with camptothecin (screen for TDP1 inhibitors); chicken DT40 Tdp1-/-;hTDP1 cells + 20 nM CPT, ATP luminescence, 48 h; Potency, µM (titrated, usually from 46.2 µM), most hits filed as inhibitors; hit rate 12% among 420,000; AID 686979; note: nearly all actives have a fitted effect of over 55% in size
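Chicken DT40 Tdp1-/- cells complemented with human TDP1, 400 cells/well, exposed to compounds plus 20 nM camptothecin for at least 48 h at 37 C; viability read as ATP content by CellTiter-Glo luminescence.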
CtBP-E1A inh: CtBP/E1A binding inhibition; AlphaScreen GST-E1A/His-CtBP binding, 1536-well; hits give low values; activity change, % (concentration not given with the values); hit rate 0.49% among 340,000; in the data active = activity change below about -65%; inconclusive = mostly about -30% to -63%
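AlphaScreen with 125 nM GST-E1A and 125 nM His-CtBP (5X stocks) in Tris pH 8.0, 300 mM NaCl, BSA, Tween 20, TCEP. Compounds preincubated 2 h at 37 deg C, then glutathione donor/nickel acceptor beads added for 1 h at 37 deg C in dark.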
IL1B secr inh: inflammasome signaling inhibition, IL-1 beta readout; THP-1 LPS/ATP IL-1B secretion, AlphaLISA, 16 h; hits give low values; activity change, % at 57.5 µM; hit rate 4.7% among 360,000; in the data active = activity change below about -50%; inconclusive = mostly about -30% to -49%
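THP-1 cells pretreated 1 hr with compounds (up to 57.5 uM final), then stimulated with LPS (250 ng/mL final) plus ATP (1.25 mM final); secreted IL-1B measured by AlphaLISA after 16 hr, decreased signal indicating inhibition.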
TDP1 cell noCPT: qHTS for Inhibitors of human tyrosyl-DNA phosphodiesterase 1 (TDP1): qHTS in cells in absence of CPT | DT40 Tdp1-/- hTDP1 cells, no CPT, ATP luminescence, 48 h | Potency, µM (titrated, usually from 46.2 µM), hits mostly inhibitors | hit rate 15% among 420,000; note: nearly all actives have a fitted effect of over 55% in size
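Cells were dispensed at 400 per well, compounds added by pin tool, plates incubated ≥48 hr at 37 °C, then CellTiter-Glo added for 30 min at room temperature before luminescence reading. Line: DT40 Tdp1-/- complemented with hTDP1; camptothecin omitted.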
Six1-Eya2 blk: inhibitors of human Six1/Eya2 interaction. AlphaScreen GST-Six1/His-Eya2 binding, biochemical; hits give low values. activity change, % (test concentration not listed). hit rate 0.56% among 360,000; in the data active = activity change below about -65%; inconclusive = mostly about -30% to -63%
Target sequence (O00167 whole entry, looked up): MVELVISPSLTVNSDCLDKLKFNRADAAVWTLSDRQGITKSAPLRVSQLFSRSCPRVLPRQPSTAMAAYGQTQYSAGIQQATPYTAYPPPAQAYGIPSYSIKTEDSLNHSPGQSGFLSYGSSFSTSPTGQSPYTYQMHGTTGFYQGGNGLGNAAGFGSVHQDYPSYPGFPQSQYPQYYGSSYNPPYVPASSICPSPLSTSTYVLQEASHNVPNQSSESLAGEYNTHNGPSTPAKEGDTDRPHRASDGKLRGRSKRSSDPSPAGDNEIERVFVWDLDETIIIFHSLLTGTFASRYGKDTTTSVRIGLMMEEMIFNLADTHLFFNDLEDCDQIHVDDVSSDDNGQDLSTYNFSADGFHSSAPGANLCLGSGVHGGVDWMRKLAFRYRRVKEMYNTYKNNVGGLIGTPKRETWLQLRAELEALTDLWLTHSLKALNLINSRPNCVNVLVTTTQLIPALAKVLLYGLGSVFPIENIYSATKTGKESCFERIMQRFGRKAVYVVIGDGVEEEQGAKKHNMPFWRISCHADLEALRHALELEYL
Target sequence (Q15475 whole entry, looked up): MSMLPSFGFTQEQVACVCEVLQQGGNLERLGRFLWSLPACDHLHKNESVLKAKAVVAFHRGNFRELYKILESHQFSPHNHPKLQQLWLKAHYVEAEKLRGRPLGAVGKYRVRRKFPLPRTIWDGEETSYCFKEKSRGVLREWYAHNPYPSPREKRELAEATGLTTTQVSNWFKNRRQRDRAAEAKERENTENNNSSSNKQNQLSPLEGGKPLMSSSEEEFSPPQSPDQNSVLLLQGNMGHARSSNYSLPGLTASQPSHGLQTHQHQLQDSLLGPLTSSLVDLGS
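GST-Six1 + His-Eya2 (5X stock: 250/500 nM); Tris pH 8.0, 300 mM NaCl, 0.05% BSA, 0.02% Tween 20; GSH donor/Ni acceptor beads; 1 h 37 °C dark; AlphaScreen readout.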
Numbers stand for hits; – = inactive; ? = inconclusive; · = no result shown. Unless noted, calls come from the whole dose curve; as a rule, active = well fitted curve in the direction sought with a large enough effect; inconclusive = small, poorly fitted or top-dose-only effect, or another doubt; inactive = no such curve, though single readings can be large; an effect the other way counts as inactive or inconclusive.

SMILES	TDP1 inh	TDP1 cell CPT	CtBP-E1A inh	IL1B secr inh	TDP1 cell noCPT	Six1-Eya2 blk
CC(=O)c1c(C)[nH]c(C(=O)CSc2nnc(-c3cccs3)n2Cc2ccccc2)c1C	–	?	–	–	?	–
COc1ccc(/C=N/OCC(=O)Nc2nc3ccccc3s2)cc1OC	–	?	–	-50.3	?	–
CCOc1ccc(NC(=O)CSc2nc3c(oc4ccccc43)c(=O)n2-c2cc(C)cc(C)c2)cc1	–	–	·	·	–	·
Cc1nc(N2CCN(C)CC2)c2cc(-c3ccccc3)sc2n1	–	–	–	–	–	–
O=C(CSc1nncn1-c1ccccc1)Nc1c(F)cccc1F	–	–	–	–	–	–
O=C(CCCCC(=O)N1CCOCCOCCOCC1)OCc1ccccc1	–	–	–	–	–	–
Cc1cccc(NC2=C/C(=N/S(=O)(=O)c3cccs3)c3ccccc3C2=O)c1	–	3.7µM	?	-83	3.3µM	–
CCCn1c(-c2cccc(Br)c2)nc2ccccc21	–	–	·	·	–	·
CC1CC2(CCCC2)N(C(=O)c2ccccc2)Cc2ccccc21 (configuration not stated)	–	9.2µM	–	–	?	–
Cc1ccc2c(c1)nnn2C1CCN(CC(=O)Nc2ccc(F)cc2)CC1	·	?	–	?	21µM	–
O=[N+]([O-])c1ccc(F)c(N=Cc2ccc(Br)s2)c1	–	–	·	–	–	–
CCSC1(SCC)N=C(N)C2(C#N)C(c3ccc(OC)c(OC)c3OC)C12C#N (configuration not stated)	–	6.5µM	–	-115	8.2µM	–
COc1ccc(CCN2C(=S)NC3CC2(C)Oc2ccc([N+](=O)[O-])cc23)cc1OC (configuration not stated)	–	10.3µM	?	–	14.6µM	?
CCn1c(SCC(=O)NCc2ccco2)nnc1-c1ccc(N(C)C)cc1	·	–	·	·	–	·
Cc1ccc(S(=O)(=O)N2CCOCC2)cc1NC(=O)CN1CCC(Cc2ccccc2)CC1	–	?	–	–	8.2µM	–
CC(C)n1c(=N)c(C(=O)NC2CCCCC2)cc2c(=O)n3ccccc3nc21	·	–	·	·	–	·
O=[N+]([O-])c1ccc2c(c1N1CCCCC1)=NC1(CCCCC1)[N+]=2[O-]	·	20.6µM	–	–	20.6µM	–
Cc1cc(=O)[nH]c(N/N=C/c2ccc(Br)s2)n1	–	–	?	–	–	-73
CC(=O)Nc1ccc(C(=O)N2c3ccccc3N=C(c3ccc4c(c3)OCO4)C2C(=O)NCc2ccccc2)cc1 (configuration not stated)	·	?	–	–	?	–
CCOc1ccc(C(C)=O)cc1COc1ccc(-c2nnco2)cc1	–	–	–	–	–	–
CCOC(=O)C1=C(Cn2cnc3ccccc32)NC(=O)NC1c1cc(C)ccc1C (configuration not stated)	–	25.9µM	–	–	23.1µM	–
Cc1nc(N2CCOCC2)c2c(C(=O)N3CCN(c4ccccc4)CC3)c(C)oc2n1	–	–	·	·	–	·
O=C(NCc1ccccc1)c1ccc(OC2CSC2)cc1	–	–	–	–	–	–
COc1ccc(OC)c(-n2c(SCC(C)=O)nnc2-c2cccc(S(=O)(=O)N(C)C)c2)c1	–	–	–	–	–	–
Cc1cc(C)nc(NS(=O)(=O)c2ccc(N=Cc3c(C)[nH]n(-c4ccccc4)c3=O)cc2)n1	–	21µM	–	–	?	?
SMILES	TDP1 inh	TDP1 cell CPT	CtBP-E1A inh	IL1B secr inh	TDP1 cell noCPT	Six1-Eya2 blk
Cc1ccc2c(c1)nnn2C1CCN(S(=O)(=O)c2cccc(S(=O)(=O)N(C)C)c2)CC1	–	18µM	–	–	15µM	–
O=c1c2c([nH]c3ccccc13)CCCCC2	–	–	–	–	?	–
CCOc1ccc(NC(=O)CSC2=NCCN2)cc1	–	?	–	–	–	–
CCCN(CCC)C(=O)C1CC(=O)OC12CCCCC2 (configuration not stated)	–	–	–	–	–	–
O=C(NC1CCN(C(=O)N2c3ccccc3Sc3ccccc32)CC1)c1ccco1	–	?	–	–	21µM	–
CN(C)CCNC(=O)c1cccc(-c2cnc3c(NC=O)cc(-c4cc(F)c(F)c(F)c4)cn23)c1	·	4.1µM	–	–	3.3µM	–
Cc1cccc(N2CCN(C(=O)COc3cc4oc(=O)cc(C)c4cc3Cl)CC2)c1C	–	–	–	–	–	–
COc1ccc(-n2c(CCc3ccccc3)n[nH]c2=S)cc1	–	?	·	–	?	–
CC(C)n1cc(/C=C/c2cc[n+](C)cc2)c2ccccc21	·	0.517µM	–	-75.7	0.517µM	–
COc1cc(C(=O)NC2CCCc3c2cnn3-c2ccccc2F)cc(OC)c1OC (configuration not stated)	–	10µM	–	–	2.9µM	–
CC(=O)C1=CCC(c2ccc(Br)cc2)N(S(=O)(=O)c2ccc(C)cc2)C1 (configuration not stated)	·	18µM	–	-52	?	–
Cc1ccc(C2=Nc3ccc(Br)cc3C(c3ccncc3)=NN2)cc1	–	?	–	-149	–	–
COc1ccccc1Nc1nc(N)nc(CSc2nc(C)cc(C)n2)n1	–	–	–	–	–	–
CC(C)(C)C(=O)NC(NC(=S)Nc1sc2c(c1C#N)CCCC2)C(Cl)(Cl)Cl (configuration not stated)	–	26µM	–	–	?	–
Cc1ccc(C(=O)N/N=C/c2c(O)ccc3ccccc23)cn1	·	3.3µM	·	–	2.9µM	-74
O=[N+]([O-])c1cccc(/C=N/Nc2nc(NCc3ccccc3)nc(N3CCOCC3)n2)c1O	–	13µM	-67	–	?	-94
C/C(=N\Nc1nc2c(s1)CCCC2)c1ccc(Cl)cc1	–	13µM	–	-55.5	8.2µM	–
NS(=O)(=O)c1ccc(CCNC(=O)C2CCCO2)cc1 (configuration not stated)	·	–	–	–	–	–
CCOC(=O)c1c(C)oc2c1C(=O)c1ccccc1C2=O	–	4.6µM	–	–	4.1µM	–
Cc1ccc(CC(=O)O/N=C(\N)Cc2ccc([N+](=O)[O-])cc2)cc1	–	–	–	–	–	–
O=[N+]([O-])c1cc(Cl)c2cccnc2c1O	–	?	-91.5	–	18.4µM	-81.3
CCC(C)N(C(=O)COc1ccc(-c2nnco2)cc1)C1CCS(=O)(=O)C1 (configuration not stated)	–	–	–	–	–	–
CCOc1ccccc1NC(=O)CSc1ccc2nnc(-c3cccnc3)n2n1	–	–	-85.2	–	–	-78.9

From PubChem
